Bioassay records deposited in PubChem BioAssay by National Center for Advancing Translational Sciences (NCATS).
Rows were chosen to be rich in hits. Some 10% of all compounds tested hit in one or more screens of this group.
SARS PLpro yeast: inhibitors of SARS-CoV papain-like protease in yeast; S. cerevisiae expressing SARS-CoV PLpro, growth rescue; Potency, µM (series often up to 32.9 µM), most hits filed as activators; hit rate 0.19% among 330,000; AID 485353; calls by dose curve; further: nearly all actives have a fitted effect of over 55% in size
Pf growth 48h: P. falciparum growth inhibition at 48 hours (one generation). Potency, µM (highest dose often 28.7 µM), most hits filed as inhibitors. P. falciparum luciferase growth in erythrocytes, 48 h. hit rate 5.9% among 310,000. AID 504832
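In quantitative HTS format, infected erythrocytes bearing luciferase-reporter parasites were treated for a single generation at 37 C. Luminescence after adding detection reagent served as the growth measure.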
Pf growth 96h: inhibits malaria parasite growth, 96 h. hit rate 6.9% among 320,000. Potency, µM (doses to about 28.7 µM), usual class: inhibitors. AID 504834. P. falciparum luciferase reporter growth, 96 h
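Plates of compound plus infected erythrocytes (2% hematocrit, 0.05% parasitemia final) incubate 96 hours, 37 C, 5% CO2. Detection reagent added; reduced luminescence from the parasites' luciferase reporter flags inhibition.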
NS1 inh: influenza NS1 inhibition | Potency, µM (doses to about 46.1 µM) | hit rate 0.4% among 270,000; calls by dose curve; further: actives are rising curves; nearly all actives have a fitted effect of over 50% in size
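In this qHTS, NS1 from influenza A is expressed in budding yeast, where it slows growth. Cells are switched from glucose to 2% galactose medium (pH 6.0, -URA), treated with compound, and growth recovery is read at OD600.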
Large screens that a line does not name were inactive. Unless noted, the call rests on the fitted dose curve; in most records, active means well fitted inhibition curve with a large enough effect; inconclusive means small, poorly fitted or top-dose-only effect, or another doubt; inactive means no such curve, though single readings can be large or run the other way.

Cc1cccc(N(C)C(=O)CCS(=O)(=O)c2cc3c(cc2Cl)NC(=O)CO3)c1	Pf growth 96h inconclusive
Cc1nc(C)c(C(=O)N2CCCC(C(=O)c3ccc(Cl)cc3C)C2)s1 (stereo unspecified)	Pf growth 96h 13µM
CC(=O)c1cccc(NC(=O)c2cc(-c3ccncc3)nc3ccccc23)c1	Pf growth 48h 12µM, Pf growth 96h inconclusive (no result: NS1 inh)
Cc1ccc(C)c(N2N=C(C(=O)Nc3ccccc3N3CCOCC3)CCC2=O)c1	Pf growth 48h 12µM, Pf growth 96h inconclusive (no result: NS1 inh)
CC1CCC/C(=C(\C#N)c2nc(-c3cc4ccccc4oc3=O)cs2)C1 (stereo unspecified)	Pf growth 96h 6.6µM
COc1ccc(-c2cn(-c3ccc(Br)cc3)c3[n+]2CCS3)cc1	Pf growth 48h 1µM, Pf growth 96h inconclusive
COc1cccc(NC(=O)Cc2nc(-c3ccccc3)sc2-c2ccc(C)cc2)c1	Pf growth 48h inconclusive, Pf growth 96h 10µM
CCOC(=O)[C@@H]1[C@H]2COc3ccccc3[C@@H]2N2C(=O)N(c3ccc(C)cc3)C(=O)[C@]12C	none
COc1ccc(NS(=O)(=O)c2cn(C)cn2)cc1OC	none
Cc1ccc(-c2csc(N/N=C/c3ccco3)n2)c(C)c1	Pf growth 48h 13µM
CC(C)(C)C(=O)Nc1cccc(-c2nnc(-c3cccc(NC(=O)C(C)(C)C)c3)o2)c1	Pf growth 48h 4.7µM, Pf growth 96h inconclusive
CC1(C)CC2(CC(c3ccc(F)cc3)c3ccc(O)cc3O2)NC(=S)N1 (stereo unspecified)	Pf growth 48h 2.3µM
CN1CCN(C2=Nc3cc(Cl)ccc3Nc3ccccc32)CC1	Pf growth 48h 17µM, Pf growth 96h inconclusive
Cc1cc(C)n2nc(-c3ccsc3-n3c(C)ccc3C)cc2n1	Pf growth 48h 13µM, Pf growth 96h inconclusive
CC(C)C[C@H]1CN=C(Nc2ccccc2)N1CCc1cccc(F)c1	none (no result: Pf growth 48h, Pf growth 96h, NS1 inh)
Cc1nc2ccccn2c1-c1ccnc(SCc2ccc(Cl)cc2)n1	Pf growth 48h 5.9µM, Pf growth 96h 1.9µM
CCN(CC)S(=O)(=O)c1ccc(N2CCCC2)c(NC(=O)C2=NN(c3ccccc3)C(=O)CC2)c1	Pf growth 48h 10µM, Pf growth 96h 15µM (no result: NS1 inh)
COc1cccc(NC(=O)CN(C)C(=O)/C=C/c2ccc3ccccc3n2)c1	Pf growth 48h 12µM, Pf growth 96h inconclusive (no result: SARS PLpro yeast, NS1 inh)
C=CCn1c(SCC(=O)Nc2ccc(F)cc2F)nnc1-c1cnccn1	none
CCOC(=O)/C=c1\s/c(=C\c2ccc3c(c2)OCCO3)c(=O)n1CC(=O)NCC1CCCO1 (stereo unspecified)	none
CCOc1ccccc1NC(=O)c1cc(-c2ccncc2)nc2c(Cl)cccc12	Pf growth 48h 5.2µM
Cc1cccc2sc(NC(=O)C3CC3)nc12	none (no result: SARS PLpro yeast)
O=C1N(CCCCN2C(=O)C3(OCCO3)c3ccccc32)c2ccccc2C12OCCO2	none
CCOCN(C(=O)Cn1c(CO)nc2ccccc21)c1c(C)cccc1CC	Pf growth 96h 10µM
Clc1ccc(-c2cn(-c3ccccc3)c3[n+]2CCS3)cc1	Pf growth 48h inconclusive
CC(=O)Oc1cccc(C)c1	none (no result: SARS PLpro yeast, NS1 inh)
CCCc1nnc(NC(=O)CCC(=O)NC2CCCC2)s1	Pf growth 96h inconclusive
N=c1oc2cc(O)ccc2cc1C(=O)Nc1ccc(Cl)cc1	none
O=C1N(CCCN2C(=O)C3(OCCO3)c3ccccc32)c2ccccc2C12OCCO2	Pf growth 48h inconclusive, Pf growth 96h 8.3µM
Cc1ccc2nc(-c3ccncc3)cc(C(=O)NCc3ccccc3F)c2c1	Pf growth 48h inconclusive, Pf growth 96h 15µM
Cc1ccc(C)c(N2N=C(C(=O)Nc3ccccc3N3CCCC3)CCC2=O)c1	Pf growth 48h inconclusive, Pf growth 96h inconclusive
CCOC(=O)N1CCN(C(=O)CSc2nc(=O)n3ccccc3n2)CC1	none (no result: NS1 inh)
COCCNC(=O)[C@@]1(Cc2ccccc2)C=C[C@@H](C)N1C(C)=O	none
COc1ccc(CNC(=O)CCS(=O)(=O)c2ccc3c(c2)NC(=O)CS3)cc1	Pf growth 96h 15µM
CC(N)[C@H](O)c1ccc(O)c(O)c1 (stereo partly specified)	none (no result: SARS PLpro yeast, Pf growth 48h, Pf growth 96h)
CCOc1ccc(-c2cc(C(=O)N/N=C(\C)c3cccnc3)c3ccccc3n2)c(OCC)c1	SARS PLpro yeast inconclusive, Pf growth 48h 13µM, Pf growth 96h inconclusive
CCC(NC(C)C)C(O)c1ccc(O)c2[nH]c(=O)ccc12 (stereo unspecified)	Pf growth 48h inconclusive
CCOC(=O)C1(Cc2cccc(F)c2)CCN(CC2CC2)CC1	Pf growth 96h 15µM
COc1ccc(-n2nnnc2CNC(=O)c2ccc3c(c2)OCO3)cc1	none (no result: NS1 inh)
C[C@H](Br)CN(C[C@H](C)Br)c1ccc2c(c1)Cc1ccccc1-2	none (no result: SARS PLpro yeast, Pf growth 48h, Pf growth 96h)
COC(=O)c1sccc1NC(=O)c1ccccc1[N+](=O)[O-]	Pf growth 96h 1.9µM
C=CCc1ccccc1OCC(O)CN1CCN(C(=O)OCC)CC1 (stereo unspecified)	Pf growth 48h inconclusive, Pf growth 96h inconclusive
O/N=C/c1ccnc(SCc2ccc(Cl)cc2)n1	none
COC(=O)c1sccc1NC(=O)c1cc(-c2ccc(C)cc2)nc2ccccc12	Pf growth 48h inconclusive
O=C1CSC(=Nc2ccc(F)cc2)N1	Pf growth 48h inconclusive, Pf growth 96h inconclusive
Cc1ccc(OCC(=O)N/N=C/c2ccco2)cc1	none (no result: Pf growth 48h)
C/C(=N\NC(=O)c1cc(-c2ccncc2)nc2ccccc12)c1ccc(OC(F)F)cc1	Pf growth 96h 3.3µM (no result: NS1 inh)
Cn1c(Cc2ccccc2)nnc1SCC(=O)NC1CCCC1	none
CC(C)(C)Sc1ccc2nc3c(n2c1)CCCC3	SARS PLpro yeast inconclusive, Pf growth 48h 12µM, Pf growth 96h inconclusive
Cc1ccc(-c2cc3nc(C)cc(C)n3n2)cc1	none
CCOCN(C(=O)Cn1cnc2ccccc21)c1c(C)cccc1CC	Pf growth 48h inconclusive
O=C(Nc1cccc(S(=O)(=O)NC2=NCCCCC2)c1)c1cc(-c2ccco2)nc2ccccc12	Pf growth 48h inconclusive, Pf growth 96h inconclusive
COc1cccc(NC(=O)CSc2nc3ccccc3cc2Cc2ccccc2)c1	Pf growth 48h 3.3µM, Pf growth 96h 7.4µM
Cc1ccc(OCC(=O)N/N=C/c2ccc([N+](=O)[O-])o2)cc1	Pf growth 48h 10µM, Pf growth 96h inconclusive
COC(=O)Cc1ccc(NC(=S)N2CCCC(CO)C2)cc1 (stereo unspecified)	Pf growth 48h 15µM
CN(C)C(CNC(=O)CCc1c[nH]c2ccccc12)c1ccccc1 (stereo unspecified)	none
O=C(O)CCC(=O)Nc1ccccc1C(=O)NC1CCCCC1	none
COc1cccc(NC(=O)CN(C)C(=O)COc2ccccc2Cc2ccccc2)c1	Pf growth 48h inconclusive, Pf growth 96h 5.2µM (no result: NS1 inh)
